Source: PubChem BioAssay
Where “and” joins values, the source holds several entries; their conditions need not be identical. Equal entries are not always repeated. Calls of active or inactive are those of the source.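 The calls were made as follows, unless noted: active = thallium flux through the channel raised or lowered by more than 3 SD from vehicle-only wells, actives on both sides; inactive = the rest.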 Where a SMILES comes first, the peptide text is derived from it.

Assays:
[1] = signal quenchers or enhancers, Cy5 substrate/SSB – biochemical, NIH Clinical Collection, E. coli SSB, artefact control for HCV NS3 helicase inhibitor project (AID 743268; call rule not given here); details: Cy5-oligo bound E. coli SSB, fluorescence interference
[2] = test system: Hepatitis C virus NS3 helicase; assay: blockers of NS3h binding to DNA – biochemical, fluorescence polarization, NIH Clinical Collection, primary screen (AID 743270; call rule not given here); details: NS3 helicase binding to Cy5-dT15 DNA, stronger effect = higher value, concentration not given here
[3] = target: Single-stranded DNA-binding protein (Escherichia coli (strain K12)) (UniProt P0AGE0); assay: SSB-ssDNA binding inhibitors – biochemical, fluorescence polarization, NIH Clinical Collection, counter-screen for HCV NS3 helicase inhibitor project (AID 743271; in the data active = inhibition above about 28%); details: E. coli SSB-DNA binding, stronger effect = higher value, concentration not given here
[4] = compounds distorting NS3 helicase fluorescence signal – biochemical, NIH Clinical Collection, artefact control for HCV NS3 helicase inhibitor project (AID 743272; call rule not given here;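 also: HCV NS3 helicase with a Cy5 labelled single stranded DNA probe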); details: fluorescence interference counterscreen, HCV NS3 helicase assay; stronger effect = lower value
[5] = target: 6-phosphogluconate dehydrogenase, decarboxylating (Homo sapiens) (UniProt P52209); assay: inhibition of human phosphogluconate dehydrogenase – biochemical, recombinant enzyme, NADPH absorbance, primary screen (AID 1159550;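 active = at least 20% inhibition of 6-phosphogluconate dehydrogenase activity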); details: recombinant 6PGD, NADPH absorbance 341 nm; at 10 µM; stronger effect = higher value
[6] = modulation of C. elegans fzo-1 (AID 1259413; call rule not given here;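 also: fzo-1 mutant C. elegans worms in liquid wells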); details: C. elegans fzo-1 modulator screen, mean read-out; stronger effect = higher value
[7] = EMT-state selective cytotoxicity in co-culture – imaging, PC-3E GFP, TEM4-18 mCherry, primary screen (AID 1345086;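 active = compounds killing one labelled cell type while sparing the other, by normalised counts and ratio limits, not self-fluorescent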;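 as to all read-outs here: cells exposed to compound for 72 h before imaging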;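 as to red/green cell ratio (normalised): normalised mesenchymal count divided by normalised epithelial count so high means epithelial killing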); details: PC-3E GFP / TEM4-18 mCherry co-culture, imaging cell counts, at 1 µM; for red/green cell ratio (normalised): actives lie on both sides, counts scaled to control wells, 1 = unselective
[8] = viability loss with induced miR-34 in A549 – imaging, A549 dox-inducible miR-34, nuclei and caspase counts, primary screen (AID 1347080;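 active = compounds whose cell count with miR-34 switched on is under 0.7 times the count with it off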); details: A549 miR-34 inducible, Hoechst nuclei count, 48 h
[9] = MELAS cybrid and Rieske KO viability enhancers – cell-based, MELAS cybrids, Rieske KO mouse fibroblasts, CellTiter-Glo, primary screen (AID 1508586;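 active = mean z-score across replicates of 1.96 or higher in either the MELAS or the Rieske mutant cell line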;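 also: z relative to plate mean and SD of compound and empty wells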); details: low glucose
[10] = target: Mitogen-activated protein kinase 7 (Homo sapiens) (UniProt Q13164); assay: Gal4-ERK5 driven luciferase induction – cell-based, HTS, primary screen (AID 1508626;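 active = luciferase signal above three times the same-plate solvent-only control wells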;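 also: luciferase driven by Gal4-ERK5 fusion binding five Gal4 sites before minimal TATA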); details: HeLa Gal4-ERK5 transactivation, 18 h, at 5 µM, stronger effect = higher value
[11] = galactose survival enhancers in mitochondrial complex I cybrids – cell-based, galactose medium, ATP luminescence, primary screen (AID 1645843;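 active = z-score of at least 1.8 in each of two replicates, scored against plate mean and spread of sample wells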;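 also: positive z means more ATP and so rescue of galactose-driven cybrid death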); details: complex I mutant cybrid cells, 72 h, stronger effect = higher value
F380Y = assay: BK channel mutant inhibitors and activators – cell-based, U2OS BacMam, thallium flux, beta subunits, selectivity assay, profiling panel (AID 1259406); details: U2OS BacMam BK variants, at 30 µM;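 also: initial slope of Thallos dye fluorescence rise after thallium is added; log ratio against the mean of 0.3% DMSO vehicle wells on the same plate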
F380Y/beta1 = assay: as above; details: U2OS BacMam BK variants, at 30 µM
F380Y/beta2Delta = assay: as above; details: U2OS BacMam BK variants, at 30 µM
[12] = target: Calcium-activated potassium channel subunit alpha-1 (Homo sapiens) + Leucine-rich repeat-containing protein 26 (Homo sapiens) (UniProt Q12791+Q2I0M4); assay: as above; details: U2OS BacMam BK variants, F380Y/Slo1WT/gamma1, at 30 µM
R275C = assay: as above; details: U2OS BacMam BK variants, at 30 µM
R275C/beta1 = assay: as above; details: U2OS BacMam BK variants, at 30 µM
R275C/beta2Delta = assay: as above; details: U2OS BacMam BK variants, at 30 µM
[13] = P. berghei load reduction in hepatocytes – cell-based, HepG2, luciferase luminescence, HepG2 viability, primary screen (AID 624349; in the data active = parasite load remaining mostly below about 12%, no sharp cut-off; inactive = mostly above about 10%;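 also: 100% = mean of DMSO negative control wells on the same plate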); details: P. berghei liver stage in HepG2, luciferase luminescence, concentration not given here; parasite load remaining: stronger effect = lower value; viability: measured here: HepG2 viability without parasites
[14] = measured here: epithelial PC-3E GFP cell survival
[15] = measured here: mesenchymal TEM4-18 mCherry cell survival
[16] = stronger effect = lower value, cell number ratio, induced over uninduced
[17] = measured here: relative caspase fold change +Dox/-Dox
[18] = measured here: total cells with miR-34 induction, stronger effect = lower value
[19] = measured here: total cells without miR-34 induction
[20] = MELAS cybrid survival, CellTiter-Glo 48 h, stronger effect = higher value
[21] = Rieske KO mouse fibroblast survival, CellTiter-Glo 72 h

Mitogen-activated protein kinase 7 (Homo sapiens), sequence (Q13164 whole entry, looked up, the tested form may be a part): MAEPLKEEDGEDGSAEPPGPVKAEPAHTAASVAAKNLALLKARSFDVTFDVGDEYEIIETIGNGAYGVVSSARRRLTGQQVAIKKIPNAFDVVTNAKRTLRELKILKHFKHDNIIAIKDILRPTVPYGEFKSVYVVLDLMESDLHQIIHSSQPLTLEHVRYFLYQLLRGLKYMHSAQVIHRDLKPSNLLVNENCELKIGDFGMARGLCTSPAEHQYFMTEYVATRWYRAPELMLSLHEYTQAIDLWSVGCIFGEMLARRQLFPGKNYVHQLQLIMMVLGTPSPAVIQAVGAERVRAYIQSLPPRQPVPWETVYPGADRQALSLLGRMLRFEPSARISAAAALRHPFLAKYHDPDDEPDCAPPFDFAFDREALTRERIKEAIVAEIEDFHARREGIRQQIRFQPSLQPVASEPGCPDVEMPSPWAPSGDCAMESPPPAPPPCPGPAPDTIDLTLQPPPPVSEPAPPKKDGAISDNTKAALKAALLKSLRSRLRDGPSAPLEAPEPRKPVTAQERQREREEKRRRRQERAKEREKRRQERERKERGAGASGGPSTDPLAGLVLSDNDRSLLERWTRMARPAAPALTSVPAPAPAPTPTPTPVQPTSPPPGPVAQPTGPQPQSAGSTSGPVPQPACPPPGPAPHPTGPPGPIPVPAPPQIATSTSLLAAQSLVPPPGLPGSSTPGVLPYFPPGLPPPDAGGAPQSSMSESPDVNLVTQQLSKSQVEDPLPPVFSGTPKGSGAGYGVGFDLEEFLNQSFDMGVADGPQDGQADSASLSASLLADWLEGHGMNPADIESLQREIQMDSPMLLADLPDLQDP
6-phosphogluconate dehydrogenase, decarboxylating (Homo sapiens), sequence (P52209 whole entry, looked up): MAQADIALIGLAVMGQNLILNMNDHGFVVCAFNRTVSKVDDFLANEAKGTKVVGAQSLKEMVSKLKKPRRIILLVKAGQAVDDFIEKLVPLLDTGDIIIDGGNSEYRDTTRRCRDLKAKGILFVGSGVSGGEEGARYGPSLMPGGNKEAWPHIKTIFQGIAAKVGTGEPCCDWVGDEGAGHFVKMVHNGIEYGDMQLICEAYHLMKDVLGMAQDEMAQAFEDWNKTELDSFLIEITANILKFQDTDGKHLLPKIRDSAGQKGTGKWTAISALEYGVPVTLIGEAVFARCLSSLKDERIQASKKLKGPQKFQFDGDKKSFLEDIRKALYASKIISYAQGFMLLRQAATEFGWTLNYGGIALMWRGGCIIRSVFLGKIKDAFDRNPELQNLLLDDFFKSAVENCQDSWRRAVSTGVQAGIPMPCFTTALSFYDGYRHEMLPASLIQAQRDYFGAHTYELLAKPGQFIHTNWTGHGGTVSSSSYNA
Calcium-activated potassium channel subunit alpha-1 (Homo sapiens) + Leucine-rich repeat-containing protein 26 (Homo sapiens), sequence (Q2I0M4 whole entry, looked up, one chain of several): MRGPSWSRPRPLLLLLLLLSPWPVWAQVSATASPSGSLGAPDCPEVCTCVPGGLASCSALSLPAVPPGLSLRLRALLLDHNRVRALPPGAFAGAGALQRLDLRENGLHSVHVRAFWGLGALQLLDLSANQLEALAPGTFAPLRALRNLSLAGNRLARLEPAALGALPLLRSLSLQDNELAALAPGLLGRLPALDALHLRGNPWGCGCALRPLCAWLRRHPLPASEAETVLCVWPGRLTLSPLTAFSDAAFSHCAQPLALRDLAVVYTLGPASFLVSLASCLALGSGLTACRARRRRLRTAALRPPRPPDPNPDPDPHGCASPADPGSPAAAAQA

CC[C@H]1OC(=O)[C@H](C)[C@@H](O[C@H]2C[C@@](C)(OC)[C@@H](O)[C@H](C)O2)[C@H](C)[C@@H](O[C@@H]2O[C@H](C)C[C@H](N(C)C)[C@H]2O)[C@](C)(OC)C[C@@H](C)C(=O)[C@H](C)[C@@H](O)[C@]1(C)O
1.04: normalised cell number [7, 15]
inactive: fluorescence ratio [1] 1.06 | inhibition [2] -0.4% | inhibition [3] -3.18% | fluorescence ratio [4] 0.99 | inhibition [5] 2.59% | mean signal [6] 229 | red/green cell ratio (normalised) [7] 0.75 | fold change [8, 16] 0.89 and 0.856 | z-score [9, 20] -0.605 and -0.357 | luciferase signal [10] 44 AU | z-score [11] -0.33 | log fold change Tl+ flux (F380Y) 0.0307 | log fold change Tl+ flux (F380Y/beta1) 0.0264 | log fold change Tl+ flux (F380Y/beta2Delta) -0.0353 | log fold change Tl+ flux [12] -0.0843 | log fold change Tl+ flux (R275C) -0.104 | log fold change Tl+ flux (R275C/beta1) -0.0277 | log fold change Tl+ flux (R275C/beta2Delta) 0.033
1.39: normalised cell number [7, 14]
4.5 and 0.962: fold change [8, 17]
12700 and 10400: cell count [8, 19]
11300 and 8870: cell count [8, 18]
-0.647 and -0.657: z-score [9, 21]

CC(=O)O[C@@H]1CC2C(C)(C)CCC(=O)[C@]2(C)C2CC[C@@]3(C)[C@H](c4ccoc4)OC(=O)C4OC43[C@@]21C (stereo not given in full)
inactive: inhibition [5] -0.737%

CC(C)NCC(O)COc1cccc2ccccc12 (stereo not given)
1.31: normalised cell number [7, 15]
inactive: fluorescence ratio [1] 1.01 | inhibition [2] -8.64% | inhibition [3] 2.57% | fluorescence ratio [4] 0.93 | inhibition [5] 13.6% | mean signal [6] 249 | red/green cell ratio (normalised) [7] 1.4 | luciferase signal [10] 48 AU | log fold change Tl+ flux (F380Y) 0.0569 | log fold change Tl+ flux (F380Y/beta1) -0.00888 | log fold change Tl+ flux (F380Y/beta2Delta) 0.058 | log fold change Tl+ flux [12] -0.019 | log fold change Tl+ flux (R275C) -0.0109 | log fold change Tl+ flux (R275C/beta1) 0.0491
active: log fold change Tl+ flux (R275C/beta2Delta) 0.188
0.94: normalised cell number [7, 14]

CC1=C(/C=C/C(C)=C/C=C/C(C)=C\C(=O)O)C(C)(C)CCC1
1.18: normalised cell number [7, 15]
0.91: normalised cell number [7, 14]
-0.281: z-score [9, 21]
active: log fold change Tl+ flux [12] -0.0907
inactive: fluorescence ratio [1] 1.01 | inhibition [2] 0.45% | inhibition [3] -1.24% | fluorescence ratio [4] 0.99 | inhibition [5] 16.8% | mean signal [6] 236 | red/green cell ratio (normalised) [7] 1.29 | z-score [9, 20] -0.17 | luciferase signal [10] 48 AU | z-score [11] 1.53 and -0.905 | log fold change Tl+ flux (F380Y) -0.00963 | log fold change Tl+ flux (F380Y/beta1) -0.0325 | log fold change Tl+ flux (F380Y/beta2Delta) 0.000191 | log fold change Tl+ flux (R275C) -0.0306 | log fold change Tl+ flux (R275C/beta1) -0.0172 | log fold change Tl+ flux (R275C/beta2Delta) 0.0302

CC(C)C[C@H](NC(=O)[C@H](C)N)C(=O)O (H-Ala-Leu-OH)
inactive: inhibition [5] -6.83%

COC(=O)C[C@H]1C(C)(C)C(=O)[C@@H]2CC3=C4CC(OC)O[C@@H](c5ccoc5)[C@]4(C)CCC3[C@@]1(C)C2=O (stereo not given in full)
inactive: inhibition [5] -2.67%

CC1(C)C(=O)C=C[C@]2(C)C3CC[C@@]4(C)[C@H](c5ccoc5)OC(=O)[C@H]5O[C@]54[C@]3(C)C(=O)C[C@@H]12 (stereo not given in full)
inactive: inhibition [5] 1.03%

COc1ccc(-c2cc(=O)c3c(OC)c(OC)c(OC)c(OC)c3o2)cc1OC
active: log fold change Tl+ flux [12] -0.341 | log fold change Tl+ flux (R275C) -0.784 | log fold change Tl+ flux (R275C/beta1) -0.176 | log fold change Tl+ flux (R275C/beta2Delta) -0.278
0.98: normalised cell number [7, 14]
9210 and 7680: cell count [8, 18]
9390 and 7920: cell count [8, 19]
-0.237: z-score [9, 20]
1.14 and 0.279: fold change [8, 17]
1.13: normalised cell number [7, 15]
2.19: z-score [9, 21]
66.9%: viability [13]
inactive: parasite load remaining [13] 46.2% | fluorescence ratio [1] 1.01 | inhibition [2] -1.19% | inhibition [3] -2.41% | fluorescence ratio [4] 0.96 | inhibition [5] 2.3% | mean signal [6] 277 | red/green cell ratio (normalised) [7] 1.15 | fold change [8, 16] 0.981 and 0.97 | luciferase signal [10] 48 AU | z-score [11] 0.845 | log fold change Tl+ flux (F380Y) 0.00321 | log fold change Tl+ flux (F380Y/beta1) 0.0362 | log fold change Tl+ flux (F380Y/beta2Delta) 0.0292

COC(=O)[C@H](c1ccccc1Cl)N1CCc2sccc2C1
-0.332 and -1.48: z-score [9, 21]
10100 and 12600 and 9870: cell count [8, 19]
1.36: normalised cell number [7, 15]
1.69 and 3.06 and 2.09: fold change [8, 17]
inactive: fluorescence ratio [1] 1 | inhibition [2] -9.55% | inhibition [3] 3.34% | fluorescence ratio [4] 1 | inhibition [5] 3.19% | mean signal [6] 252 | red/green cell ratio (normalised) [7] 1.19 | fold change [8, 16] 0.979 and 0.893 and 0.849 | z-score [9, 20] -0.401 and -0.448 | luciferase signal [10] 20 AU | z-score [11] -0.555 and -0.06 | log fold change Tl+ flux (F380Y) -0.0366 | log fold change Tl+ flux (F380Y/beta1) 0.0174 | log fold change Tl+ flux (F380Y/beta2Delta) -0.0129 | log fold change Tl+ flux [12] -0.0336 | log fold change Tl+ flux (R275C) 0.027 | log fold change Tl+ flux (R275C/beta1) -0.0372 | log fold change Tl+ flux (R275C/beta2Delta) -0.0599
1.15: normalised cell number [7, 14]
9850 and 11200 and 8380: cell count [8, 18]
